For some of these results: Measured potencies and affinities stand elsewhere.

Holding throughout (parameters): scale not given: direction of the effect not stated beside the values
Experiment [1] concerns the target Protein translocase subunit SecA (Escherichia coli (strain K12)) (UniProt P10408). The experiment in a line: Assay to Identify E. coli SecA ATPase Inhibitors. To be noted: 30 µM. Type of experiment: functional.
Experiment [2] addresses T1, Ubiquitin-activating enzyme e1, putative (Leishmania donovani (strain BPK282A1)) (UniProt E9BSI1).
T1 sequence (whole entry): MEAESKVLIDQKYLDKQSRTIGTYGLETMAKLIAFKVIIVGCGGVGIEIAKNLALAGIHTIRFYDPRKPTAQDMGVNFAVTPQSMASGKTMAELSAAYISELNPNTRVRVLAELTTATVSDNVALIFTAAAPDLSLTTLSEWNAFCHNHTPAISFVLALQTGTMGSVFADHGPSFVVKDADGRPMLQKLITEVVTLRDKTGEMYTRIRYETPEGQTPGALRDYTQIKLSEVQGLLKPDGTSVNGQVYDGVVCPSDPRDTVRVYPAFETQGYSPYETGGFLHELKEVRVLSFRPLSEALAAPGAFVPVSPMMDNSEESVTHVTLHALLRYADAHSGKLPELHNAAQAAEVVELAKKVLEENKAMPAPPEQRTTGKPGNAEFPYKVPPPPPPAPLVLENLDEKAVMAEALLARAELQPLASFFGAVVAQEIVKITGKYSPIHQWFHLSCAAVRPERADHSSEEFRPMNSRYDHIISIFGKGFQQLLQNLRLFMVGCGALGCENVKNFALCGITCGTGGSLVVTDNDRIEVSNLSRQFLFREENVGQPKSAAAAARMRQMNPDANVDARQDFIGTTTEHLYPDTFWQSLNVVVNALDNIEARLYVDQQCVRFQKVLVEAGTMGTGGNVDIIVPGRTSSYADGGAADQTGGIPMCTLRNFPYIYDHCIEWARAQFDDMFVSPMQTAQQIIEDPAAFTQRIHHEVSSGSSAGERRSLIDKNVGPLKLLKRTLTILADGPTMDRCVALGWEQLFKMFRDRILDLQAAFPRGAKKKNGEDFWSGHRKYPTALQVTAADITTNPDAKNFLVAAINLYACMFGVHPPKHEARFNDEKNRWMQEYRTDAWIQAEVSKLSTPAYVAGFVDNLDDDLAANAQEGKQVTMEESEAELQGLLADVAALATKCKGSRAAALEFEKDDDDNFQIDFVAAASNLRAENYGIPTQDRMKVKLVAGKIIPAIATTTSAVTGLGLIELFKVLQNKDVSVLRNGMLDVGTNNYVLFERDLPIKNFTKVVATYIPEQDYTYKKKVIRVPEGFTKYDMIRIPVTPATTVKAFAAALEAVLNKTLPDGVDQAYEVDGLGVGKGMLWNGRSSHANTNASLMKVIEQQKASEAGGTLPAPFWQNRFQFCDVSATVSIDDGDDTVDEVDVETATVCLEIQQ
The experiment in a line: Leishmania donovani Ubiquitin Activating Enzyme (LdE1). The format is functional. To be noted: 30 µM.

The target in experiment [3] is AMP-activated protein kinase, AMPK (Homo sapiens) (UniProt P54646+O43741+P54619+Q9UGJ0+Q9Y478+Q13131+Q9UGI9). The experiment can be described thus: AMP-dependent Kinase enzyme assay. An in vitro enzyme assay that detects ADP turnover that is directly proportional to AMPK activity. This uses naive AMPK that is activated during the assay with MK-8722. The format is functional. To be noted: 30 µM.

Experiment [4] concerns the target Sialic acid-binding Ig-like lectin 9 (Homo sapiens) (UniProt Q9Y336). The experiment can be described thus: Hs-Siglec9 ALPHAscreen SOP 20170721. To be noted: 10 µM. A general note: Alpha assays give light when donor and acceptor beads are brought close together.
A further experiment concerns Trypanosoma cruzi. The experiment can be described thus: Trypanosoma cruzi phosphomannomutase and mannose-1-phosphate guanylyltransferase assay. The format is functional. To be noted: 10 µM.
Experiment [5] has as its target T2, Arginase-2, mitochondrial (Homo sapiens) (UniProt P78540).
T2 sequence (whole entry): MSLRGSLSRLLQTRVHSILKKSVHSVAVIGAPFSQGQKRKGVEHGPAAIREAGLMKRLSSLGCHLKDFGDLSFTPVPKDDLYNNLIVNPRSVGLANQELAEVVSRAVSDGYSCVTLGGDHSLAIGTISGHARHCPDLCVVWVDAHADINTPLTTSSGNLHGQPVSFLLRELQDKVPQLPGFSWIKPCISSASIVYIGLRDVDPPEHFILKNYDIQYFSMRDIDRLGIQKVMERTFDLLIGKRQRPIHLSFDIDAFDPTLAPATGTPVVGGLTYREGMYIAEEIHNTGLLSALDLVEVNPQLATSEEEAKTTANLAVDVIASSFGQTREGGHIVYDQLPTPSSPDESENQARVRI
The experiment can be described thus: in vitro enzyme assay to detect the production of urea directly proportional to the activity of Arginase II. Further: in the data most compounds retested in dose-response had high values. Type of experiment: functional. To be noted: 33.3 µM.

The target in experiment [6] is T3, Proteasome subunit beta (Trypanosoma cruzi) (UniProt O96673).
T3 sequence (whole entry): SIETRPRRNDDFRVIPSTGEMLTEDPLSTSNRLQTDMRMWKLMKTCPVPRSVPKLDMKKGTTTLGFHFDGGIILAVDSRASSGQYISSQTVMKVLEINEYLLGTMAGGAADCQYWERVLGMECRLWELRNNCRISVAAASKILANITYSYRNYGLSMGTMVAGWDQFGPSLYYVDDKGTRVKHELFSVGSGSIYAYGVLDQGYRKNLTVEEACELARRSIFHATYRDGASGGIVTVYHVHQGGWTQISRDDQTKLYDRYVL
The experiment can be described thus: Trypanosoma cruzi proteasome chymotrypsin-like activity (TcProtChymo) assay. Further: in the data most compounds retested in dose-response had high values. Type of experiment: functional. To be noted: 9.37 µM.

The species named for a further experiment is Homo sapiens. The experiment in a line: To identify inhibition of the IFN signalling (Jak-Stat) pathway via expression of an eGFP reporter gene under the control of an IFN-stimulated response element (ISRE) containing MxA promoter. The format is functional. To be noted: 30 µM. On the technique in general: Reporter assays use an easily measured gene product as a stand-in for the process of interest.

In experiment [7] the target is T4, Tyrosyl-tRNA synthetase, putative (Trypanosoma cruzi (strain CL Brener)) (UniProt Q4DSP6).
T4 sequence (whole entry): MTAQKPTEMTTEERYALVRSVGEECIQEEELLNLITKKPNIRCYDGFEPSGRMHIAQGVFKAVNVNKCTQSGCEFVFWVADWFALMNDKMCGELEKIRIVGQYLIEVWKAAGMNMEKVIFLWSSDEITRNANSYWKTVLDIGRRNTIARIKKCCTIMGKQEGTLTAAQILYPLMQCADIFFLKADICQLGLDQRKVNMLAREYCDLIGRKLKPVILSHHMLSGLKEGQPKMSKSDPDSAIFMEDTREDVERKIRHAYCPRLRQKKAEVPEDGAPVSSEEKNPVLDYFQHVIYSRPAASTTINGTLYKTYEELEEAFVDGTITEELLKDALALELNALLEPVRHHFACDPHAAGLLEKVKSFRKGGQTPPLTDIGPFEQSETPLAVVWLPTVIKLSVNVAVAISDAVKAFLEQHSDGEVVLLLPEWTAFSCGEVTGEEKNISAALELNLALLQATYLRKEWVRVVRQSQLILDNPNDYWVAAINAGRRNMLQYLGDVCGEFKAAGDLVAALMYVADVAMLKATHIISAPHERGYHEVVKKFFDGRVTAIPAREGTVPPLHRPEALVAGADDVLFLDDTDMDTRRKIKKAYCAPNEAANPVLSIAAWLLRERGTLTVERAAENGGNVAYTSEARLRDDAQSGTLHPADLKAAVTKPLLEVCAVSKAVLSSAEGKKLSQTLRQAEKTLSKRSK
The experiment in a line: Trypanosoma cruzi tyrosyl tRNA synthetase (TcYRS) _High Tyrosine SOP. Further: in the data most compounds retested in dose-response had high values. Type of experiment: functional. To be noted: 30 µM.

Experiment [8] addresses T4, Tyrosyl-tRNA synthetase, putative (Trypanosoma cruzi (strain CL Brener)). The experiment in a line: Trypanosoma cruzi tyrosyl tRNA synthetase (TcYRS) SOP. Type of experiment: functional. To be noted: 30 µM.
For experiment [9], the target named is Chromo domain-containing protein 1 (Saccharomyces cerevisiae (strain ATCC 204508 / S288c) (Baker's yeast)) (UniProt P32657). The experiment can be described thus: ScCHD-1 Enzyme Inhibition Assay. Further: in the data most compounds retested in dose-response had high values. The format is functional. To be noted: 30 µM.
Chromo domain-containing protein 1 (Saccharomyces cerevisiae (strain ATCC 204508 / S288c) (Baker's yeast)), sequence (P32657 whole entry, the tested form may be a part): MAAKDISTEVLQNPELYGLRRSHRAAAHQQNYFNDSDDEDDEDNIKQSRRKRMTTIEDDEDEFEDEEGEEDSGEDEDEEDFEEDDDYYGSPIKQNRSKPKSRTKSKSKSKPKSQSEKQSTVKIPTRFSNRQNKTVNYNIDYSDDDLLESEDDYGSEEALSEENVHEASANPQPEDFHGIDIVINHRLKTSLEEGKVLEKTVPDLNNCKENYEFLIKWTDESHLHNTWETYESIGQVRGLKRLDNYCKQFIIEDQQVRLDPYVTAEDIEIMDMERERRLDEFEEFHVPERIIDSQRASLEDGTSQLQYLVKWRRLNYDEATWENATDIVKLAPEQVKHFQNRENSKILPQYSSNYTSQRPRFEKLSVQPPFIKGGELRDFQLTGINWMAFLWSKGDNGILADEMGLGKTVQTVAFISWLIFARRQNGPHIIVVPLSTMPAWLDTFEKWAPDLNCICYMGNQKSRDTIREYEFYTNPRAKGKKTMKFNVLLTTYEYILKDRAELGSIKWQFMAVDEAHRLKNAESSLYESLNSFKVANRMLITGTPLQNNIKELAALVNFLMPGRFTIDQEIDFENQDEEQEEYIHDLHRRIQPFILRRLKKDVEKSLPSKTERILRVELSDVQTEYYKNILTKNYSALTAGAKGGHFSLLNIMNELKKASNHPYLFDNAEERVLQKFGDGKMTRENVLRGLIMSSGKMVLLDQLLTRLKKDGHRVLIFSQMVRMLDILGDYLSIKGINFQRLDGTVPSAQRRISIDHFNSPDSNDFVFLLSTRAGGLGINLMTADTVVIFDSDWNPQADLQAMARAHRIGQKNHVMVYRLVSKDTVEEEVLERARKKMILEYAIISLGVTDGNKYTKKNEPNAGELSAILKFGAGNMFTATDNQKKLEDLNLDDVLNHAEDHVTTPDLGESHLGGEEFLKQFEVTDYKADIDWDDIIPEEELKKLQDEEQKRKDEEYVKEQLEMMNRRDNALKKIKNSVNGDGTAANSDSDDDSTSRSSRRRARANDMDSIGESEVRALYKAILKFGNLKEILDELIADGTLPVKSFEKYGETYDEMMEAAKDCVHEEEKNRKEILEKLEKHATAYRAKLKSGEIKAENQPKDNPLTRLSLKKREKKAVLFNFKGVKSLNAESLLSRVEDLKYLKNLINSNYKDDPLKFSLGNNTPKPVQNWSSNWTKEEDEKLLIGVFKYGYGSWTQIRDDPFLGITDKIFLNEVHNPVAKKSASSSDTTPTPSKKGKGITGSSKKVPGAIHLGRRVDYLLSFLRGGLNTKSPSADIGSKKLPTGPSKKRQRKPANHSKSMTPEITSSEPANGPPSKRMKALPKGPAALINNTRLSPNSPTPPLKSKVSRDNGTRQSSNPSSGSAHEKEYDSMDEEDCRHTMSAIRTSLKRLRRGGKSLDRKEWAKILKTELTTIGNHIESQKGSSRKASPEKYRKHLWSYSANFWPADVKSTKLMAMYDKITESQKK

Sialic acid-binding Ig-like lectin 9 (Homo sapiens), sequence (Q9Y336 whole entry): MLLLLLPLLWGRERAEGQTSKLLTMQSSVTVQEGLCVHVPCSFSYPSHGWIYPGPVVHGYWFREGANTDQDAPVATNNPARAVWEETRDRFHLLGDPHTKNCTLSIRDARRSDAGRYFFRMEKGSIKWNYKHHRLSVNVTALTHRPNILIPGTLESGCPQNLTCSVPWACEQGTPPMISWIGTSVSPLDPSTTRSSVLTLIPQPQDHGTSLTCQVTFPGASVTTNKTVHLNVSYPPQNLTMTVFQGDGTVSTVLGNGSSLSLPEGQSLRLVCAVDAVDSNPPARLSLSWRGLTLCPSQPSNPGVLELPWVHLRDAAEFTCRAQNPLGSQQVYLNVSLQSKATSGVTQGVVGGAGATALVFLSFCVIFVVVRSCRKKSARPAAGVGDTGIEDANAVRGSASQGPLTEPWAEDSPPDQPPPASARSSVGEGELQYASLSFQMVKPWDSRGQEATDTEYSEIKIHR
Protein translocase subunit SecA (Escherichia coli (strain K12)), sequence (P10408 whole entry): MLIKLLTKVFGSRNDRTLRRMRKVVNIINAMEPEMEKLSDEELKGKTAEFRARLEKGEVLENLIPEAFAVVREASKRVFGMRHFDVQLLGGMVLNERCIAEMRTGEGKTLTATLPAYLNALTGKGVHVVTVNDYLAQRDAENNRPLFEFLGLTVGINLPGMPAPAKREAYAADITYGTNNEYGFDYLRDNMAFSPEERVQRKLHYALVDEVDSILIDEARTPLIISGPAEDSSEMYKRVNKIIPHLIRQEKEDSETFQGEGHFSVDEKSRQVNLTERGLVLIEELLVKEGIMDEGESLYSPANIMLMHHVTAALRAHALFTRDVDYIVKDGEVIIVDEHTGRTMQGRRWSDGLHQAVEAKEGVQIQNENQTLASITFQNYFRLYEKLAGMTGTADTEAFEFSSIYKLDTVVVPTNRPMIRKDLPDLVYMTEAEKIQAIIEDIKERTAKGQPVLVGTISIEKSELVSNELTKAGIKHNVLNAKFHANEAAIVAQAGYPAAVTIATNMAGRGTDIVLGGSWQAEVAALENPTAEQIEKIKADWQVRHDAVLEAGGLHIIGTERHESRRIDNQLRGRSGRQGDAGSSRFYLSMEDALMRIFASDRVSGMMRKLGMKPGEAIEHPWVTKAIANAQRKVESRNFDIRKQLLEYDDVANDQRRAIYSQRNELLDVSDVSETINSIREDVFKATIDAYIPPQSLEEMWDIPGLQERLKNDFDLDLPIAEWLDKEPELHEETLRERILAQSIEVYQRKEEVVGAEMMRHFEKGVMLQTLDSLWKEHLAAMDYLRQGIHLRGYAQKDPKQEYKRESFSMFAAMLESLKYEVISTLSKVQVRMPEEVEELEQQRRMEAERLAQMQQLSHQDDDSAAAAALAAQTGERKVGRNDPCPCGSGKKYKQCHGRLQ

Consider `COc1ccc(C(O)CNc2c(C#N)c(=O)n(C)c(=O)n2C)cc1` (stereo not drawn), for which the Percent Effect in [1] is 0.0916%; in experiment [2], 12.7%; in experiment [3] it was 4.15%; in [4] it was -13.6%; in the experiment on Trypanosoma cruzi it was -6.33%; in experiment [5], 5.32%. Besides, the Percent Effect is 2.87% in [6]; 9.61% in the experiment filed under Homo sapiens; 5.42% in experiment [7]; 11.4% in [8]; -5.56% in experiment [9].

As for `Cc1cc(NC(=O)CCN2CCCC2Cn2cncn2)no1` (stereo not drawn), the Percent Effect is -6.97% in experiment [1]; 8.86% in experiment [2]; 1.01% in experiment [3]; 2.13% in [4]; -0.718% in the experiment with Trypanosoma cruzi; -2.8% in experiment [5]. For the same compound, the Percent Effect is 14.9% in experiment [6]; 2.3% in the experiment listed under Homo sapiens; 4.17% in experiment [7]; 10.1% in [8]; -27.3% in experiment [9].

`CCn1cc2c(n1)CN(C(=O)c1ccncc1)CC2COCC1CC1` (stereo not drawn): the Percent Effect is 1.97% in experiment [1]; 13.3% in experiment [2]; -0.804% in [3]; 23.2% in experiment [4]; -1.74% in the experiment on Trypanosoma cruzi; -23.5% in [5]. Also, the Percent Effect in experiment [6] is 20.9%; in the experiment filed under Homo sapiens, -8.6%; in experiment [7], 3.12%; in experiment [8] it was 20%; in experiment [9], -6.15%.

As to `COCCNC(=O)[C@@H]1CC[C@@H]2[C@@H](CCN2Cc2cnn(C)c2)O1`, the Percent Effect is -1.36% in [1]; 13.3% in experiment [2]; -7.81% in [3]; 2.22% in experiment [4]; -0.386% in the experiment with Trypanosoma cruzi; -43.5% in experiment [5]. Besides, the Percent Effect was 9.74% in experiment [6]; 2.61% in the experiment listed under Homo sapiens; 3.12% in experiment [7]; 10% in experiment [8]; -7.85% in experiment [9].

For the compound `O=C(CN1CCCC1Cn1cncn1)NC(C1CC1)C1CC1` (stereo not drawn), the Percent Effect in experiment [1] was -1.42%; in experiment [2] it was -1.39%; in experiment [3] it was 2.21%; in [4] it was -0.594%; with Trypanosoma cruzi, 2.04%; in experiment [5], 1.32%. Moreover, the Percent Effect was 10.9% in [6]; -11.5% in the experiment filed under Homo sapiens; 3.16% in [7]; 0% in experiment [8]; -1.96% in experiment [9].

Consider `Cc1noc(C(C)C)c1C(=O)NS(=O)(=O)c1ccc(Cl)cc1`, for which the Percent Effect in experiment [1] was -5.93%; in [2], 2.63%; in experiment [3] it was 7.93%; in experiment [4], 1.74%; with Trypanosoma cruzi it was 3.8%; in experiment [5], 0%. The Percent Effect amounted to 17.9% in [6]; 9.23% in the experiment listed under Homo sapiens; 6.38% in experiment [7]; 7.79% in experiment [8]; 3.02% in [9].

As for `CC(=O)N(Cc1ncc(C)o1)C1CCN(CCNC2CCCCC2)C1` (stereo not drawn), the Percent Effect in [1] is -1.61%; in experiment [2] it was 2.7%; in experiment [3], 2.29%; in [4] it was -9.81%; in the experiment with Trypanosoma cruzi, -9.68%; in experiment [5] it was 0.744%. Moreover, the Percent Effect in experiment [6] is 13%; in the experiment listed under Homo sapiens, 18.4%; in experiment [7], -2.15%; in experiment [8] it was -3.7%; in experiment [9], -7.63%.

`CCN1CC(C(=O)NC(C)(C)CNC(=O)OC(C)(C)C)CC1=O` (stereo not drawn): the Percent Effect in [1] is -5.66%; in experiment [2], 8.11%; in experiment [3] it was -1.21%; in [4], 20.7%; in the experiment with Trypanosoma cruzi it was -1.66%; in [5], 4.22%. The Percent Effect in experiment [6] was 7.47%; in the experiment listed under Homo sapiens, -16.6%; in experiment [7], 4.3%; in experiment [8] it was 8.64%; in [9], -4.86%.

For the origin of these results see ChEMBL document CHEMBL3988442, “University of Dundee, Small-Polar-MMV Screening Library” (2021).
